# PubChem BioAssay (EPA / NIEHS)
# Inconclusive results are not listed. The source made the active and inactive calls. How the source made its calls: active means hit-call score of the fitted dose curve at least 0.9, where 1 is the maximum; inconclusive means response in the unintended direction; inactive means score below 0.9.
# Tests used:
# [1] = ACEA_ER_AUC_viability: ACEA Biosciences xCELLigence Real-Time Cell Analysis on Estrogen Receptor Agonism for Viability (AID 2283782);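 further: hit means loss of impedance signal meaning reduced cell growth or viability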
# Summary of the method: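 Viability endpoint: reduced impedance area under the curve relative to DMSO, recorded by real-time electrode sensing over ~80 h of continuous exposure. Duplicate plates of T47D in hormone-depleted medium; eight concentrations, 1:4 dilutions, 100 uM maximum.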
# [2] = ACEA_AR_agonist_AUC_viability: ACEA Biosciences xCELLigence Real-Time Cell Analysis on Androgen Receptor Agonism for Viability (AID 2283775);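 on AC50: viability read 80 hours after compound addition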
# Summary of the method: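 22Rv1 cells; impedance growth kinetics; 8-pt 1:4 dilutions from 100 uM top final, ≤0.5% DMSO; n = 2; 80 h read; AUC viability, loss-of-signal vs DMSO.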
# [3] = ACEA_AR_antagonist_AUC_viability: ACEA Biosciences xCELLigence Real-Time Cell Analysis on Androgen Receptor Antagonism for Viability (AID 2283776);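 further: 22Rv1 human prostate cancer cells growing on impedance electrode plates; area under impedance growth curve at 80 h after dosing as viability; hits lower the growth signal relative to DMSO meaning cytotoxicity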
# Summary of the method: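 Viability endpoint from label-free cell-index monitoring: 22Rv1 cultures treated with an eight-point 1:4 dilution series starting at 100 uM final, AUC at 80 h fitted against DMSO.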
# [4] = STM_H9_NormalizedViability: Cytotoxicity Assessment at 120 hours in the Stemina devTOX quickPredict H9 human embryonic stem cell (hESC)-based Assay (AID 2283784)
# Summary of the method: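 Viability endpoint: background-corrected CellTiter-Fluor RFU expressed relative to the 0.1% DMSO mean on each plate. Undifferentiated H9 cells were treated with daily re-dosing and media change, and loss of signal was fitted.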
# [5] = biological target: AR (gene 367) (UniProt P10275); assay: ACEA_AR_agonist_80hr: ACEA Biosciences xCELLigence Real-Time Cell Analysis on Androgen Receptor Agonism for Proliferation (AID 2283783);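 further: hits increase impedance growth signal above DMSO baseline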
# Summary of the method: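 Eight concentrations, 1:4 serial dilution from a 100 uM final top, in biological duplicate. Impedance-based real-time growth of 22Rv1 cells after overnight baseline, recorded hourly and read at 80 hours. Controls: testosterone, MG132, assay media.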
# [6] = biological target: AR (gene 367) (UniProt P10275); assay: ACEA_AR_antagonist_80hr: ACEA Biosciences xCELLigence Real-Time Cell Analysis on Androgen Receptor Antagonism for Proliferation (AID 2283787);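 further: 22Rv1 human prostate cancer cells with growth followed by electrical impedance; hits lower the impedance growth signal relative to DMSO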
# Summary of the method: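 Impedance-based real-time growth of 22Rv1 prostate cells, read 80 h after dosing. Eight concentrations, 1:4 series, top 100 uM final (0.5% DMSO), n = 2; signal decrease scored against DMSO.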
# [7] = system: frog Estrogen Receptor (ESR1), gene 398734; assay: ATG_frER1_XSP1: Attagene TRANS-FACTORIAL Multi-Species (XSP1) HepG2 Assay for frog Estrogen Receptor (ESR1) (AID 2283777)
# Summary of the method: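 HepG2 cells transiently transfected with GAL4-UAS reporter units and frog ER–Gal4 chimera were dosed for 24 h with 3 nM 6-alpha-fluorotestosterone present. Reporter mRNA was measured by RT-PCR and capillary electrophoresis; gain of signal fitted versus DMSO.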
# [8] = system: zebrafish Estrogen Receptor (ESR2A), gene 317734; assay: ATG_zfER2a_XSP1: Attagene TRANS-FACTORIAL Multi-Species (XSP1) HepG2 Assay for zebrafish Estrogen Receptor (ESR2A) (AID 2283778)
# Summary of the method: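 Reporter transcripts were quantified by RT-PCR, 6-FAM labelling, HpaI digestion and capillary electrophoresis after 24 h dosing. The cells were HepG2 transiently carrying a zebrafish ER2a–Gal4 construct plus multiplexed UAS reporters; medium contained 3 nM 6-alpha-fluorotestosterone.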
# [9] = biological target: chicken Estrogen Receptor (ESR1), ESR1 (gene 396099) (UniProt P06212); assay: ATG_chERa_XSP1: Attagene TRANS-FACTORIAL Multi-Species (XSP1) HepG2 Assay for chicken Estrogen Receptor (ESR1) (AID 2283779)
# Summary of the method: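 Trans-activation of an exogenous chicken ERα–Gal4 chimera read as reporter transcript (RT-PCR, fluorescent labeling, capillary electrophoresis) after 24 h compound exposure of transfected HepG2; medium held 3 nM 6-alpha-fluorotestosterone. Positive-direction fit against DMSO.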
# [10] = biological target: Estrogen receptor (Homo sapiens) (UniProt P03372); assay: ATG_hERa_XSP1: Attagene TRANS-FACTORIAL Multi-Species (XSP1) HepG2 Assay for human Estrogen Receptor (ESR1) (AID 2283780)
# Summary of the method: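 Reporter transcripts from multiplexed GAL4-UAS units driven by NR-Gal4 chimeras in transiently transfected HepG2 were measured by RT-PCR with capillary electrophoresis 24 h post-dose, with 3 nM 6-alpha-fluorotestosterone present; gain-of-signal relative to DMSO.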
# [11] = biological target: Estrogen receptor beta (Homo sapiens) (UniProt Q92731); assay: ATG_hERb_XSP1: Attagene TRANS-FACTORIAL Multi-Species (XSP1) HepG2 Assay for human Estrogen Receptor (ESR2) (AID 2283788)
# Summary of the method: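 HepG2 cells transiently transfected with multiplexed GAL4-UAS reporter units carrying chimeric human ERβ-Gal4; 24 h compound exposure with 3 nM 6-alpha-fluorotestosterone present. Reporter mRNA quantified by RT-PCR, FAM labelling and capillary electrophoresis; gain-of-signal fitted versus DMSO.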
# [12] = ATG_M_06_XSP1: Attagene TRANS-FACTORIAL Multi-Species (XSP1) HepG2 Assay for M06 Transcription Factor (Internal Marker) (AID 2283790)
# Summary of the method: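 This background-control readout tracks M06 reporter mRNA, measured by RT-PCR and capillary electrophoresis. HepG2 cells transiently carrying the GAL4-UAS reporter panel were dosed for 24 h with 3 nM 6-alpha-fluorotestosterone added for partial AR stimulation; increases were scored relative to DMSO.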
# [13] = ATG_M_61_XSP1: Attagene TRANS-FACTORIAL Multi-Species (XSP1) HepG2 Assay for M61 Transcription Factor (Internal Marker) (AID 2283797)
# Summary of the method: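 Background-control readout: reporter transcripts measured by RT-PCR and capillary electrophoresis 24 h after dosing transiently transfected HepG2 multi-reporter cells, with 3 nM 6-alpha-fluorotestosterone present. Fitted in the positive direction relative to DMSO.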
# [14] = biological target: Peroxisome proliferator-activated receptor gamma (Homo sapiens) (UniProt P37231); assay: ATG_hPPARg_XSP1: Attagene TRANS-FACTORIAL Multi-Species (XSP1) HepG2 Assay for human Peroxisome Proliferator-activated Receptor gamma (PPARg) (AID 2283800)
# Summary of the method: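 Reporter mRNA induction, measured by RT-PCR with capillary electrophoresis 24 h after dosing, scored as gain over DMSO. Transfected HepG2 cells express exogenous NR-Gal4 chimeras driving GAL4-UAS reporters; medium includes 3 nM 6-alpha-fluorotestosterone.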
# [15] = system: zebrafish Peroxisome Proliferator-activated Receptor gamma (PPARg), gene 557037; assay: ATG_zfPPARg_XSP1: Attagene TRANS-FACTORIAL Multi-Species (XSP1) HepG2 Assay for zebrafish Peroxisome Proliferator-activated Receptor gamma (PPARg) (AID 2283801)
# Summary of the method: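 Trans-activation readout of chimeric zebrafish PPARg–GAL4 in transiently transfected human HepG2 cells, 24 h chemical exposure (medium includes 3 nM 6-alpha-fluorotestosterone). Reporter transcripts measured by RT-PCR and capillary electrophoresis, fitted as gain over DMSO.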
# [16] = biological target: mouse Peroxisome Proliferator-activated Receptor gamma (PPARg), Pparg (gene 19016) (UniProt P37238); assay: ATG_mPPARg_XSP1: Attagene TRANS-FACTORIAL Multi-Species (XSP1) HepG2 Assay for mouse Peroxisome Proliferator-activated Receptor gamma (PPARg) (AID 2283802)
# Summary of the method: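 Readout is reporter mRNA induction, measured by RT-PCR with 6-FAM labelling, HpaI digestion and capillary electrophoresis, 24 h post-dose relative to DMSO. Transient multi-reporter transfection of human HepG2 with mouse PPARg–GAL4 fusion; 3 nM 6-alpha-fluorotestosterone included.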
# Sequence of AR (gene 367) (P10275 whole entry, looked up): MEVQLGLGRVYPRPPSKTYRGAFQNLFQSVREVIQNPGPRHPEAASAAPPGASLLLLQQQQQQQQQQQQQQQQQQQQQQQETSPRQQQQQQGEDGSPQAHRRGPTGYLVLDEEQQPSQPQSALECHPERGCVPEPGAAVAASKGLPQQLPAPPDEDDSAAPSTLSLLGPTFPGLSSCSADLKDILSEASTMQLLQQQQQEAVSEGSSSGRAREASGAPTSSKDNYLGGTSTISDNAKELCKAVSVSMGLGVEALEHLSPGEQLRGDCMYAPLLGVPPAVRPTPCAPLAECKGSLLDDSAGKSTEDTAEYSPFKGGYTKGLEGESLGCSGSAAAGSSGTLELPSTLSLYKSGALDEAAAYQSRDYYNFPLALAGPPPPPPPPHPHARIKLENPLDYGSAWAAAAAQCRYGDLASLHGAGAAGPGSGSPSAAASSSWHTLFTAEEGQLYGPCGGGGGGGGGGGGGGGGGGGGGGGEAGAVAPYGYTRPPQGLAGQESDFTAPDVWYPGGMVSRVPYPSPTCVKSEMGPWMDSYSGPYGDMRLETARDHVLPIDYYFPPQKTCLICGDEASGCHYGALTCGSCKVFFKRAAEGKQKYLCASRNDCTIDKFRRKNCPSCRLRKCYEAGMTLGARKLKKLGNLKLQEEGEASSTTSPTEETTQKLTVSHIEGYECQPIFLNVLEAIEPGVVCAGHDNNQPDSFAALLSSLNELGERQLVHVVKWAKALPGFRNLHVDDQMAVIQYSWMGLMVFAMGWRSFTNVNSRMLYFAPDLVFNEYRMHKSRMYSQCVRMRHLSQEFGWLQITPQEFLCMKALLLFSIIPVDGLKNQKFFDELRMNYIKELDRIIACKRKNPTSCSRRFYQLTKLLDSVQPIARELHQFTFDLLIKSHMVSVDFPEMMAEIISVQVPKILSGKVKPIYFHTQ
# Sequence of Estrogen receptor (Homo sapiens) (P03372 whole entry, looked up, the tested form may be a part): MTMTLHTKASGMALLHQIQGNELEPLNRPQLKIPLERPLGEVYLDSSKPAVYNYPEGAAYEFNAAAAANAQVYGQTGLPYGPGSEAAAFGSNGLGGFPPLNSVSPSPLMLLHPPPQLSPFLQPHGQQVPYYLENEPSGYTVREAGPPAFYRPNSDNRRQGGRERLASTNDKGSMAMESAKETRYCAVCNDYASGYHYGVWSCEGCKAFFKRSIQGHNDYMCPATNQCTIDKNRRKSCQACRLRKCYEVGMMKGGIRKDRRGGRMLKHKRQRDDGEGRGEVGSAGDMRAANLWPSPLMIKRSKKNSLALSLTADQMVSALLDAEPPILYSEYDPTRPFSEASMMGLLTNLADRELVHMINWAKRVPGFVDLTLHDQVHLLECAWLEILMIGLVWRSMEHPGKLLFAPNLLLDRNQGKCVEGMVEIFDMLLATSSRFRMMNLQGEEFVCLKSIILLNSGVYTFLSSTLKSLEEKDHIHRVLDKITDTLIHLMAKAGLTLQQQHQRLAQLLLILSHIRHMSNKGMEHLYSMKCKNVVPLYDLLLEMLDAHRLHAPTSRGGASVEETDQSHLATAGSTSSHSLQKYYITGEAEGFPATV
# Sequence of mouse Peroxisome Proliferator-activated Receptor gamma (PPARg), Pparg (gene 19016) (P37238 whole entry, looked up, the tested form may be a part): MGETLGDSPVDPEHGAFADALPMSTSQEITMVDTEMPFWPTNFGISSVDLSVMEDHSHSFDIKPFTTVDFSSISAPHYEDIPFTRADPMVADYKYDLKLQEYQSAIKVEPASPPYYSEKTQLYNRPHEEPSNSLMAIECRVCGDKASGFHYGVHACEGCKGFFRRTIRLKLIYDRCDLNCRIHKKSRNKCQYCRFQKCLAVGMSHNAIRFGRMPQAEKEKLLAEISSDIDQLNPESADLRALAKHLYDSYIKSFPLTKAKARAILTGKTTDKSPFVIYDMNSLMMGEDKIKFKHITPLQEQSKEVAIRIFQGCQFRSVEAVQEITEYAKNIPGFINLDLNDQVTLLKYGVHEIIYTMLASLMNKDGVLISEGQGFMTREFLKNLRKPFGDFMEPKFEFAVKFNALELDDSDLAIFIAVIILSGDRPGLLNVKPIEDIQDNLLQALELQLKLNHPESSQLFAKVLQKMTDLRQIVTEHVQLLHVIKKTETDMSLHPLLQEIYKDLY
# Sequence of Peroxisome proliferator-activated receptor gamma (Homo sapiens) (P37231 whole entry, looked up, the tested form may be a part): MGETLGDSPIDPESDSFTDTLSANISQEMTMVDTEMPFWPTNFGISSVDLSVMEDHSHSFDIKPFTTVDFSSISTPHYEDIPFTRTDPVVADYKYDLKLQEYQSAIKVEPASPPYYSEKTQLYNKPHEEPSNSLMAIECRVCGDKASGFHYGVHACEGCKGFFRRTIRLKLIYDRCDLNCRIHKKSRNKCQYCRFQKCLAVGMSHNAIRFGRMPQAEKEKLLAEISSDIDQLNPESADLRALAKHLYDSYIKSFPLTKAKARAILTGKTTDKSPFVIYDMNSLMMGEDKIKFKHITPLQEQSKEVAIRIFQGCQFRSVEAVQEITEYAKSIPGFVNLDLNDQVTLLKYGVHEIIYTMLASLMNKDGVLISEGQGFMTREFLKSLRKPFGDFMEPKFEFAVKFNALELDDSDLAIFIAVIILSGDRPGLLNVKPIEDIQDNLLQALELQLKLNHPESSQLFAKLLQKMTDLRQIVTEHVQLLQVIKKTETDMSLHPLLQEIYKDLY
# Sequence of Estrogen receptor beta (Homo sapiens) (Q92731 whole entry, looked up, the tested form may be a part): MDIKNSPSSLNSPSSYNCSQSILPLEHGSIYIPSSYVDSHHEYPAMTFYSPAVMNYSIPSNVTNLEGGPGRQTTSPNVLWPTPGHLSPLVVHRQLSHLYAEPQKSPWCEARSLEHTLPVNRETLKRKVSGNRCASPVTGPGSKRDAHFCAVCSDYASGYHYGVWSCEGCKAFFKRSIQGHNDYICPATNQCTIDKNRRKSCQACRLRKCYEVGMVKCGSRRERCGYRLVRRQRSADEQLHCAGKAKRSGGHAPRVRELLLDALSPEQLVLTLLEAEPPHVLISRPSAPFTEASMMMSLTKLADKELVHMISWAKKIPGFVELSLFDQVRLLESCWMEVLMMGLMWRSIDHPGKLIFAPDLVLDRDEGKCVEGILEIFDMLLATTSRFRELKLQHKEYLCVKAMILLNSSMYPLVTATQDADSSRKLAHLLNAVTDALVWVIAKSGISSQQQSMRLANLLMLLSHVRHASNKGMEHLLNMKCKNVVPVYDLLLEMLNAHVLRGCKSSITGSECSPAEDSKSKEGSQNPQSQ
# Sequence of chicken Estrogen Receptor (ESR1), ESR1 (gene 396099) (P06212 whole entry, looked up, the tested form may be a part): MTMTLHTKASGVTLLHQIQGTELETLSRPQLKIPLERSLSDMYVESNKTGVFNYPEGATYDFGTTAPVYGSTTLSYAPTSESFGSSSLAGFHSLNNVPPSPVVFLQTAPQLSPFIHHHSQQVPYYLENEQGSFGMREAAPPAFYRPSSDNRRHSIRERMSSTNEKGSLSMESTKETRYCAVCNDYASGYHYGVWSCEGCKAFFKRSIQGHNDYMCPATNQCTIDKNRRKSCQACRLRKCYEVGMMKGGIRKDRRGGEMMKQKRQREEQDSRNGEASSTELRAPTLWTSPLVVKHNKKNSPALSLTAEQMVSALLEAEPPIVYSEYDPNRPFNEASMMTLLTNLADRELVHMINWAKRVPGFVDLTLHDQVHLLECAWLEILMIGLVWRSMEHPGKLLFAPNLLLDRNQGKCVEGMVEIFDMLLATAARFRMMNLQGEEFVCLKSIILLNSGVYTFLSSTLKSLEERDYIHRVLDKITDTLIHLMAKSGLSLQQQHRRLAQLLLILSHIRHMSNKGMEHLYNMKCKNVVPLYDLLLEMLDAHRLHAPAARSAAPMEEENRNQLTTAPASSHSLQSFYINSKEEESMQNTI
compound,measurement,setting,value
CCCCN1C(=O)[C@@H]([C@H](O)C2CCCCC2)NC(=O)C12CCN(Cc1ccc(Oc3ccc(C(=O)O)cc3)cc1)CC2,AC50,[1],64.6 µM (active)
CC[C@H](C)C(=O)O[C@H]1C[C@H](O)C=C2C=C[C@H](C)[C@H](CC[C@@H](O)C[C@@H](O)CC(=O)O)[C@H]21,outcome,[2],inactive
same,outcome,[3],inactive
same,outcome,[4],inactive
Cc1nc(-c2ccccn2)ncc1C(=O)Nn1cc(C)c2cc(F)ccc21,AC50,[5],0.000427 µM (active)
same,outcome,[4],inactive
FC(F)C(F)(F)COCC1CO1 (stereo not drawn),outcome,[1],inactive
OCc1c[nH]c2ccccc12,AC50,[1],87 µM (active)
C=CN1CCCC1=O,outcome,[3],inactive
C[C@@H](Oc1ccc(CNC(=O)c2cccnc2Oc2ccc3c(c2)OCO3)c(F)c1)C(=O)O,outcome,[3],inactive
same,outcome,[1],inactive
NCC(F)(F)C(F)(F)C(F)(F)C(F)(F)F,outcome,[1],inactive
OC[C@H]1O[C@@](CO)(O[C@H]2O[C@H](CO)[C@@H](O)[C@H](O)[C@H]2O)[C@@H](O)[C@@H]1O,outcome,[3],inactive
same,outcome,[1],inactive
COS(C)(=O)=O,outcome,[3],inactive
same,AC50,[4],70.5 µM (active)
O=C(Cl)C(F)(F)C(F)(F)C(F)(F)C(=O)Cl,outcome,[1],inactive
NNC(=O)c1ccncc1,outcome,[3],inactive
CCc1cccc(CC)c1N,AC50,[2],50 µM (active)
same,AC50,[3],9.94 µM (active)
same,outcome,[5],inactive
same,AC50,[6],7.11 µM (active)
Cn1c(=O)c2[nH]cnc2n(C)c1=O,outcome,[2],inactive
same,outcome,[1],inactive
OC(O)(C(F)C(O)(O)C(F)(F)F)C(F)(F)F,AC50,[1],75 µM (active)
O=C(N[C@H](CO)[C@H](O)c1ccc([N+](=O)[O-])cc1)C(Cl)Cl,AC50,[1],73.2 µM (active)
S=P(N1CC1)(N1CC1)N1CC1,AC50,[1],69 µM (active)
Cc1ccc(S(=O)(=O)NC(=O)NN2CCCCCC2)cc1,outcome,[3],inactive
O=c1[nH]cnc2c1ncn2[C@H]1CC[C@@H](CO)O1,outcome,[2],inactive
same,outcome,[3],inactive
same,outcome,[4],inactive
NC(=O)N1c2ccccc2C=Cc2ccccc21,outcome,[4],inactive
CC(C)C(=O)Nc1ccc([N+](=O)[O-])c(C(F)(F)F)c1,AC50,[2],55.2 µM (active)
same,outcome,[7],inactive
same,outcome,[8],inactive
same,outcome,[9],inactive
same,outcome,[10],inactive
same,AC50,[4],65.6 µM (active)
same,outcome,[11],inactive
same,outcome,[12],inactive
same,outcome,[13],inactive
same,AC50,[14],21.9 µM (active)
same,outcome,[15],inactive
same,AC50,[16],27.1 µM (active)
Cc1cccc(O)c1C,outcome,[3],inactive
same,outcome,[1],inactive
COCc1nnc(-c2ccc[n+]([O-])c2)n1-c1c(Cl)c(Cl)cc2[nH]c(=O)c(=O)[nH]c12,outcome,[2],inactive
same,outcome,[3],inactive
same,outcome,[6],inactive
CCCCC(CC)C(=O)OCCOCCOCCOC(=O)C(CC)CCCC (stereo not drawn),AC50,[2],50 µM (active)
same,AC50,[3],50 µM (active)
same,outcome,[5],inactive
same,AC50,[6],65.8 µM (active)
